# Measured values reported in PubChem BioAssay AID440 (NMMLSC, 2006).
# Screen size: about 24,000 compounds; about 180 (0.75%) were called active. The full list was thinned out, with actives kept by preference. A number with no mark means an inactive call. No stated cut-off is given here; in the data, active means inhibition above about 30%; inconclusive means no clear call, values can overlap the other calls; inactive means below that.
# Target: fMet-Leu-Phe receptor (Homo sapiens) (UniProt P21462)
# Assay: small molecules displacing FPR fluorescent ligand – cell-based, FPRL1 counter-screen, flow cytometry, primary screen (AID 440);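 further: 0% = buffer wells and 100% = receptor blocker peptide wells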
# Settings: FPR-expressing cells, fluorescent ligand binding, active compounds read high, concentration not given here
# Sequence of fMet-Leu-Phe receptor (Homo sapiens) (P21462 whole entry, looked up): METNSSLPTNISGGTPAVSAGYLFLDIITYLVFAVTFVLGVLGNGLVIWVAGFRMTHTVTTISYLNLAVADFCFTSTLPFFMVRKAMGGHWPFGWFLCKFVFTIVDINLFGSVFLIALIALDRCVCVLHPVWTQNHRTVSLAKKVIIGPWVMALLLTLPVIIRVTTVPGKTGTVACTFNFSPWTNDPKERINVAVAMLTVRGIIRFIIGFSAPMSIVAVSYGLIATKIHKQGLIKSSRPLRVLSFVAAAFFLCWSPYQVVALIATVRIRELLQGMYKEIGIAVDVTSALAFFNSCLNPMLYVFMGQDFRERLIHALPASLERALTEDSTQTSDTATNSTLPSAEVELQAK
row,SMILES,inhibition
1,CCN(CC)CCNC(=O)Cn1cnc2sc(C)c(S(=O)(=O)N3CCOCC3)c2c1=O,-9.4%
2,COC(=O)CNS(=O)(=O)c1ccc(Cc2ccc(S(=O)(=O)NCC(=O)OC)cc2)cc1,-3.3%
3,CCC(C)(NC(=O)c1ccccn1)C(=O)NC1CCCCC1 (stereo unspecified),6.6%
4,CCOc1ccc(NC(=O)CCS(=O)(=O)c2cccc3nsnc23)cc1,7.6%
5,O=C(CN1C(=O)COc2ccccc21)Nc1ccc(F)cc1,4.3%
6,Cc1cccn2c(=O)c3cc(C(=O)NCc4ccccn4)n(C)c3nc12,-5.1%
7,Cc1noc(C)c1S(=O)(=O)N(CC(=O)Nc1ccc2c(c1)OCCO2)c1ccc(C(C)C)cc1,0.9%
8,CCOC(=O)c1c(C)c(C(=O)NCCc2ccc(S(N)(=O)=O)cc2)c(C)n1CC,-11.9%
9,O=C(O)Cc1ccc(-c2ccccc2)cc1,3.8%
10,COC(=O)c1ccc(CSc2ccccc2C)o1,0.5%
11,CCOc1ccc(/C(O)=C2/C(=O)C(=O)N(Cc3cccnc3)C2c2ccc(N(C)C)cc2)c(C)c1 (stereo unspecified),27.7%
12,COc1cc(C2C(C(=O)Nc3ccccc3OC)=C(C)Nc3ncnn32)ccc1O (stereo unspecified),-6.4%
13,CCOc1cc2c(cc1OCC)C(C(=O)O)C(c1ccc(OC)c(O)c1)N(C)C2=O (stereo unspecified),12.3%
14,COc1ccc(-c2nc(CS(=O)CC(=O)NCc3cccnc3)c(C)o2)cc1OC (stereo unspecified),7.2%
15,CCN1CCN(Cc2c(O)ccc3c(=O)c(-c4ccc(OC)c(OC)c4)c(C(F)(F)F)oc23)CC1,-8.1%
16,S=C1SCN(CCN2CCOCC2)CN1Cc1ccccc1,-1.1%
17,CCOC(=O)C1(C(F)(F)F)N=C(N(C)C)OC(N(C)C)=N1,-1.4%
18,Cc1ccc(C2CC(=O)NC(SCC(=O)OCc3ccccc3)=C2C#N)o1 (stereo unspecified),0.1%
19,COc1ccccc1Cn1c(=S)[nH]c2cc(C(=O)N3CCN(C)CC3)ccc2c1=O,-4%
20,CCn1ncc(Br)c1C(=O)Nc1cc(C)ccc1F,0.8%
21,COc1ccc(CN2C(=O)CN=C2Nc2ccc(C)cc2C)cc1,6.5%
22,COC(=O)Nc1ccc(S(=O)(=O)N(C)CC(F)(F)C(F)F)cc1,1%
23,CN(C)S(=O)(=O)c1ccc(Oc2ccc(S(=O)(=O)N(C)C)cc2)cc1,-1.8%
24,Cn1c(=O)n(C)c2cc(CNc3ccc(N4CCOCC4)c(C(=O)O)c3)ccc21,0.5%

row,SMILES,inhibition
1,CCCn1nnc2sc3c(c2c1=O)CCC(C)C3 (stereo unspecified),0.2%
2,COc1ccc2c(CC(=O)Nc3nnc(C4CC4)s3)coc2c1,-3.4%
3,COc1ccc(/C(O)=C2/C(=O)C(=O)N(CCCN(C)C)C2c2ccccc2)cc1OC (stereo unspecified),-8.5%
4,Cc1cc(=O)n(C)c(=O)n1CCCNc1ccccc1,-1.3%
5,COc1ccc(CNC(=O)C2CCN(S(=O)(=O)N3CCOCC3)CC2)cc1,-0.9%
6,CC1=C(C(=O)OCc2ccccc2)C(c2ccco2)n2ncnc2N1 (stereo unspecified),-4.9%
7,Cc1nc(C)c(C(=O)Nc2ccc(C)c(F)c2)o1,-4.6%
8,O=C1c2ccccc2C(O)N1Cc1ccccc1 (stereo unspecified),-3.5%
9,CCC(C)(C(=O)NC1CCCC1)N(C(=O)CNC(C)=O)c1ccc(C)cc1 (stereo unspecified),5.8%
10,O=C1CC(c2ccccc2)CC(O)=C1C=NCCN1CCOCC1 (stereo unspecified),9.7%
11,Cn1cccc1C1(C(F)(F)F)NCCNC1=O (stereo unspecified),1.7%
12,Cc1cc(C)nc(-n2nc(C)cc2NC(=O)c2ccc(Br)o2)n1,-6.1%
13,Cc1cc(Nc2cccc(F)c2)n2ncnc2n1,-3.6%
14,O=C(CN1CCN(c2ncc(C(F)(F)F)cc2Cl)CC1)Nc1ccc2c(c1)OCO2,-4.3%
15,O=C(CCSCCc1ccccn1)Nc1nccs1,2.6%
16,Cc1c2cnn(-c3ccccc3)c(=O)c2c(C)n1CCCC(=O)N1CCN(C)CC1,1.2%
17,CCOC(=O)c1oc2ccccc2c1NC(=O)c1cccs1,-2.1%
18,C/C(CC(O)(/C=N/O)c1ccccc1)=N\O (stereo unspecified),7.2%
19,Cc1cc(C)c(C#N)c(SCc2[nH]nc3c2C(c2ccccc2)C(C#N)=C(N)O3)n1 (stereo unspecified),-6.4%
20,Cc1cc(C(=O)O)c(S(C)(=O)=O)s1,-3.8%
21,CCOc1ccc(N(CC(=O)NCc2ccc(OC)cc2)S(=O)(=O)c2c(C)noc2C)cc1,-3.8%
22,CC(C)COC(=O)C1C2C=CC3(CN(C(C)c4ccc(Br)cc4)C(=O)C13)O2 (stereo unspecified),-6.6%
23,O=C(Nc1ccccc1C(F)(F)F)c1cc(-c2ccc(O)cc2)on1,-2.3%
24,COc1ccc(-c2ccc(Nc3ccc(S(=O)(=O)N4CCCC4)cc3)nn2)cc1OC,-6.4%

row,SMILES,inhibition
1,O=C(Nc1nccs1)C1CCCN1S(=O)(=O)c1cccc2cccnc12 (stereo unspecified),-4.6%
2,CC(=O)c1cccc(S(=O)(=O)N2CCC(n3nnc4cc(F)ccc43)CC2)c1,9.5%
3,CCOC(=O)c1cc(NC(=O)SCC(=O)O)c(C)nc1C,3.8%
4,O=C(Nc1ccc(Cl)cn1)Nc1cccs1,-2.2%
5,Cc1ccc2nc(NC(=O)C3CCN(S(=O)(=O)c4ccc5c(c4)oc(=O)n5C)CC3)sc2c1,-18.8%
6,OCc1n[nH]c(CO)n1,1.3%
7,O=C(O)CC(c1ccccc1)n1cnnn1 (stereo unspecified),-4.6%
8,CCOC(=O)c1cc2cc(-c3c(C(=O)OCC)oc4cc(O)cc(O)c4c3=O)ccc2o1,-2.3%
9,Cc1sc(NC(=O)C2C3CCC(O3)C2C(=O)O)c(C(=O)OC(C)C)c1-c1ccc(Cl)cc1 (stereo unspecified),6.3%
10,COc1cccc(Oc2ccc(N)cc2)c1,-7.2%
11,CCOc1ccc(CCNC(=O)C2CCN(c3ccc(N4CCOCC4)nn3)CC2)cc1OCC,-8.8%
12,CSc1ccc(NC(=O)N2CC(C)OC(C)C2)cc1 (stereo unspecified),-6.4%
13,O=C(CCN1C(=O)c2ccccc2C1=O)NCCN1CCOCC1,-4.5%
14,CN(C)CCCNC(=O)c1ccc2[nH]c3ccccc3c2c1,3.7%
15,O=C(c1cccnc1NCc1ccccc1)N1CCOCC1,-10.6%
16,CC1=C(C)CC2C(=O)N(c3cccc4ccccc34)C(=O)C2C1 (stereo unspecified),-2.3%
17,Nc1nonc1-c1noc(-c2ccc(Br)o2)n1,-6.7%
18,COc1ccc(OC)c(NC(=O)CCN2CCC(C)CC2)c1,-5.8%
19,O=C1CCC(Cc2ccccc2)N1 (stereo unspecified),1.5%
20,CCOC(=O)c1nnn(-c2nc(OC)nc(N(C)C)n2)c1-c1ccccc1,-0.2%
21,O=C(Cn1nnc(-c2ccc(CN3CCOCC3)cc2)n1)NC1CCCCC1,5.2%
22,CCOc1ccc2c(=O)c(-c3ccc4c(c3)OCCCO4)c(C)oc2c1,-4.1%
23,Cc1nc(C)c(C(=O)Nc2cccc(C)c2C)o1,3%
24,COc1ccc(C2CC(c3ccc(Cl)cc3Cl)Nc3nc(N)nn32)cc1OC (stereo unspecified),6.7%

row,SMILES,inhibition
1,CCOC(=O)N1CCN(C(=O)C2CC(c3ccc(F)cc3)=NO2)CC1 (stereo unspecified),9.4%
2,O=C(COC(=O)c1ccccc1C(=O)c1ccccc1)c1ccco1,-1%
3,CCOC(=O)c1[nH]c2c(c1C)C(=O)CC(c1ccc(N(C)C)cc1)C2 (stereo unspecified),9%
4,CSc1sc(C)cc1C1C(C#N)=C(N)N(c2cccnc2)C2=C1C(=O)CCC2 (stereo unspecified),4.3%
5,CC(=O)C1=C(O)C(=O)N(c2ccc(S(N)(=O)=O)cc2)C1c1ccccc1F (stereo unspecified),-10.4%
6,O=C(NCc1ccco1)C1CCCN(S(=O)(=O)c2cccc3nonc23)C1 (stereo unspecified),-5.3%
7,CCCC(=O)Nc1nnc(CC(=O)OCC)s1,9.1%
8,COc1ccccc1CNC(=O)CCn1c(=O)sc2ccccc21,1.8%
9,COc1ccccc1N1CCN(C(=O)c2c(-c3c(Cl)cccc3Cl)noc2C)CC1,6.9%
10,CCOc1cccc(-c2nnc3sc(COc4ccc(OC)cc4)nn23)c1,-4.8%
11,COc1ccc(/C(O)=C2\C(=O)C(=O)N(Cc3ccco3)C2c2ccc(OC)cc2OC)cc1 (stereo unspecified),38% (active)
12,O=C(Nc1ccn(Cc2ccc(F)cc2)n1)c1ccncc1,-7.7%
13,CCCOC(=O)Nc1sc2c(c1C(=O)OCC)CCC2,-12.7%
14,CC1Cc2cc(/C(O)=C3\C(=O)C(=O)N(CCN4CCOCC4)C3c3ccccc3F)ccc2O1 (stereo unspecified),18.6%
15,O=C(NCCCN1CCN(C2CCCCC2)CC1)Nc1ccccc1C(F)(F)F,1.3%
16,CCCCCCn1c(CN2CCCCC2)nc2c1c(=O)n(C)c(=O)n2C,-5.5%
17,CCCCOc1ccc(C(=O)NCc2ccco2)cc1,0.1%
18,O=C(CN1CCN(S(=O)(=O)c2ccc(F)cc2)CC1)Nc1ccccc1F,5.7%
19,COC(=O)c1c(-c2ccc(C)cc2)csc1N,7%
20,COCc1cc(C)nc(SCC(=O)Nc2cccc(C)c2)c1C#N,-8.6%
21,COc1cc(C2C(C(=O)c3sc(C)nc3C)=C(O)C(=O)N2CCN(C)C)cc(OC)c1OC (stereo unspecified),3.4%
22,Cc1ccc(C)c(N(CC(=O)NCc2ccco2)C(=O)CCC(=O)Nc2ccccn2)c1,19%
23,COc1ccc(C(=O)Nc2nncs2)c(OC)c1,5.3%
24,O=C1c2ccncc2C(=O)N1C1CCCCC1,0.9%
